Laboratory results published in the supplement of paper PMC6555819.

Key:
Test in all cases: PBM binding z-score (relative to random genomic background probes); higher = stronger binding; sequences stand for … in GC…GCGATTGACAGCGTAGAATGAAGG
[1] = tested on: FXR:RXRa (NR concentration 270 nM, RXRa partner concentration 90 nM)
Procedure, shortened: (§1)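 Scanned fluorescence from custom Agilent 4×180K protein-binding microarrays was regression-normalized. Binding z-scores use random background probes as reference. Ligand-free nuclear receptor dimers were incubated on the arrays for 1 h and detected with antibodies against each partner (one per run).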

[2] = tested on: LXRa:RXRa (NR concentration 270 nM, RXRa partner concentration 90 nM)
Procedure, shortened: as §1

[3] = tested on: LXRa homodimer (NR concentration 270 nM)
Procedure, shortened: as §1

[4] = tested on: LXRb:RXRa (NR concentration 270 nM, RXRa partner concentration 90 nM)
Procedure, shortened: as §1

[5] = tested on: LXRb homodimer (NR concentration 270 nM)
Procedure, shortened: as §1

[6] = tested on: PPARa:RXRa (NR concentration 270 nM, RXRa partner concentration 90 nM)
Procedure, shortened: as §1

[7] = tested on: PPARg:RXRa (NR concentration 180 nM, RXRa partner concentration 90 nM)
Procedure, shortened: as §1

[8] = tested on: PPARg:RXRa 270nM:90nM, anti-RXR (NR concentration 270 nM, RXRa partner concentration 90 nM)
Procedure, shortened: as §1

[9] = tested on: PPARg:RXRa 30nM:10nM, anti-RXR (NR concentration 30 nM, RXRa partner concentration 10 nM)
Procedure, shortened: as §1

[10] = tested on: PPARg:RXRa 90nM:30nM, anti-RXR (NR concentration 90 nM, RXRa partner concentration 30 nM)
Procedure, shortened: as §1

[11] = tested on: PPARg:RXRa DBDmut IVT, anti-RXR (DBD mutation: RXRa K156A/R161A, NR concentration 270 nM, RXRa partner concentration 90 nM)
Procedure, shortened: as §1

[12] = tested on: PPARg:RXRa IVT, anti-PPARg (NR concentration 270 nM, RXRa partner concentration 90 nM)
Procedure, shortened: as §1

[13] = tested on: PPARg DBDmut:RXRa IVT, anti-PPARg (DBD mutation: PPARg1 K132A/R137A, NR concentration 270 nM, RXRa partner concentration 90 nM)
Procedure, shortened: as §1

[14] = tested on: PPARg DBDmut IVT, anti-PPARg (DBD mutation: PPARg1 K132A/R137A, NR concentration 270 nM)
Procedure, shortened: as §1

[15] = tested on: PPARg homodimer (NR concentration 180 nM)
Procedure, shortened: as §1

[16] = tested on: PXR:RXRa (NR concentration 270 nM, RXRa partner concentration 90 nM)
Procedure, shortened: as §1

[17] = tested on: PXR homodimer (NR concentration 270 nM)
Procedure, shortened: as §1

[18] = tested on: RARa:RXR (NR concentration 270 nM, RXRa partner concentration 90 nM)
Procedure, shortened: as §1

[19] = tested on: RARa homodimer (NR concentration 270 nM)
Procedure, shortened: as §1

[20] = tested on: RARb:RXRa (NR concentration 270 nM, RXRa partner concentration 90 nM)
Procedure, shortened: as §1

Row | Sequence | PBM binding z-score [1] | PBM binding z-score [2] | PBM binding z-score [3] | PBM binding z-score [4] | PBM binding z-score [5] | PBM binding z-score [6] | PBM binding z-score [7] | PBM binding z-score [8] | PBM binding z-score [9] | PBM binding z-score [10] | PBM binding z-score [11] | PBM binding z-score [12] | PBM binding z-score [13] | PBM binding z-score [14] | PBM binding z-score [15] | PBM binding z-score [16] | PBM binding z-score [17] | PBM binding z-score [18] | PBM binding z-score [19] | PBM binding z-score [20]
1 | ATATGTAGGTTACGGGTCATTCAGGTTGGTTCGC | 3.73 | 3.96 | 2.11 | 3.61 | 0.71 | 5.56 | 9.4 | 8.21 | 6.67 | 8.55 | 7.79 | 7.99 | 5.13 | 4.88 | 3.88 | 4.78 | 1.67 | 4.07 | 1.28 | 2.92
2 | ATATGTAGCTTAGCTGGGGTCATTCAGACTAGGC | 3.34 | 3.44 | 1.49 | 4.21 | 0.639 | 4.15 | 1.15 | 2.3 | 0.587 | 1.59 | 0.33 | 0.991 | 0.947 | 0.695 | 1.04 | 5.29 | 1.48 | 4.92 | 0.298 | 2.4
3 | ATCGAAAGGTCGAAGGTGTGTATACCCACCCGAA | 3.46 | 3.02 | 0.143 | 2.37 | 0.416 | 4.08 | 2.6 | 3.32 | 1.5 | 2.35 | -0.369 | 1.67 | 0.695 | 0.274 | 1.64 | 2.3 | 0.219 | 3.33 | 0.296 | 3.52
4 | CGTCTAAGGTCAATGCTAGGTCAGTGAAAGCATT | 7.02 | 5.82 | 2.56 | 4.58 | 1.34 | 5.36 | 4.53 | 5.68 | 1.9 | 4.12 | 3.81 | 4 | -0.172 | -0.413 | 4.57 | 4.95 | 1.41 | 6.06 | 0.698 | 5.35
5 | CCTACTGGGCCATTCAGAGGTCTTTGATCATATG | -0.281 | -0.261 | -0.37 | -0.49 | -0.94 | 0.481 | 0.251 | 0.437 | -0.397 | -0.188 | 4.08 | 3.47 | -0.147 | -0.677 | 0.234 | -0.375 | 0.0887 | -0.471 | -0.345 | 0.306
6 | GCTTGTAGATCAAGGTTAAGATAGACTAAGCTAA | 0.296 | 1.56 | -0.0877 | 0.529 | -0.803 | 1.66 | 1.17 | 2.1 | 0.465 | 1.81 | 1.44 | 1.14 | 0.0148 | -0.396 | 0.519 | 0.536 | 0.00293 | 0.825 | -0.522 | 0.938
7 | TCATAAAGGTAAACAGGTGAAAGTCCGTAAGTTA | 1.21 | 1.53 | 0.0462 | 1.44 | -0.2 | 2.83 | 2.29 | 3.47 | 4.28 | 3.89 | 3.73 | 2.72 | 0.109 | 0.863 | 1.24 | 1.22 | 0.86 | 1.89 | 1.6 | 1.65
8 | ACTGGCAGGCCAAGTTTGGGTCACTCAAACAAAG | 0.314 | 0.00721 | -0.384 | 0.727 | -0.59 | 1.36 | -0.374 | -0.085 | -0.662 | -0.496 | -0.444 | 0.61 | -1.01 | -1.29 | 0.0864 | 0.677 | -0.347 | 1.4 | -0.396 | 1.74
9 | ACGATTAGTTGACTTAGGGCAACCGATACGACGC | -0.0158 | -0.0959 | 0.339 | 0.0402 | -0.172 | -0.0149 | 0.855 | -0.28 | 0.0988 | -0.124 | -0.586 | 0.153 | 0.298 | 0.246 | -0.134 | 0.199 | -0.0112 | 0.392 | 0.251 | 0.703
10 | TCAGCTAGGTCAGTTGGTCAGCTAACGAGCTGCC | 0.695 | 0.358 | -0.597 | 0.201 | -0.435 | 1.22 | 0.615 | 1.71 | 1.93 | 1.94 | 2.84 | 2.65 | -0.243 | 0.225 | -0.166 | 0.0327 | -1.06 | 0.304 | -0.936 | 3.31
11 | CGTACTAGGTCAGAACAGGACAGTGAAGGATGAT | 1.43 | 1.05 | 0.203 | 0.274 | -0.0494 | 2.29 | 4.39 | 3.35 | 1.31 | 2.31 | 6.87 | 6.46 | 1.58 | 0.904 | 1.06 | 1.05 | 0.324 | 1.26 | 0.637 | 3.05
12 | ATCGAAAGGTCGACGAGGTGAGTACACACCGTTT | 4.47 | 3.65 | 0.0409 | 2.84 | 0.25 | 4.44 | 2.84 | 3.38 | 1.11 | 2.41 | 0.467 | 2.23 | 0.931 | 1.06 | 1.57 | 3.19 | 0.753 | 3.6 | 0.262 | 3.82
13 | TCTGCTAGGTCAGCGATGGTCAGCTAATCTGCTA | 1.17 | 0.657 | -0.944 | 0.271 | -0.838 | 1.66 | 0.772 | 1.62 | 1.56 | 1.29 | 3.18 | 3.05 | -0.711 | -0.258 | 0.723 | 0.17 | -1.61 | 1.31 | -1.26 | 3.33
14 | CCAGACAGGAGAGAAGGTAACTCAGCCTCGATTA | -0.282 | -0.227 | -0.0445 | 0.0989 | 0.0914 | -0.133 | 0.348 | -0.148 | 0.0221 | -0.398 | -0.43 | -0.372 | -0.415 | -0.373 | 0.786 | -0.0804 | 0.0829 | -0.197 | 0.0212 | -0.091
